# Sampled rows, rich in hits. Any-hit rate of the full collection: about 2.9%.
# IP6K1 inh: blocks human inositol hexakisphosphate kinase 1; Q92551; IP6K1 kinase, ADP-Glo luminescence, 2 h; hits give low values; activity change, % (series mostly up to about 58 µM); 0.81% of 140,000 active; AID 1645851; in the data active = activity change below about -25%; also: % is scaled to controls: 0 for no effect and ±100 for the full control effect
# Target sequence (Q92551 whole entry, looked up): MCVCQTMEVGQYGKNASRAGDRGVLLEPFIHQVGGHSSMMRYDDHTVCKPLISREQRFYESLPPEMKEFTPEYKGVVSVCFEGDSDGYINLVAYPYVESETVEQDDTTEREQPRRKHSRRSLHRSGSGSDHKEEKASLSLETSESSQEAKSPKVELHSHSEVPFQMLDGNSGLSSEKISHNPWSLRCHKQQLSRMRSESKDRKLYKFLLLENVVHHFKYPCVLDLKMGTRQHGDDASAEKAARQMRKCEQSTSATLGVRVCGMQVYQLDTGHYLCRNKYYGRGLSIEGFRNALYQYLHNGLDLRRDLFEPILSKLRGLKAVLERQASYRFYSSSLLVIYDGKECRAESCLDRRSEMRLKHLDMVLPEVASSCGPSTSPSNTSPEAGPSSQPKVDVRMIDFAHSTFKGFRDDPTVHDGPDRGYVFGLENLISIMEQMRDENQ
#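 ADP-Glo luminescence measures ADP made by human IP6K1 during a 2 h RT reaction with ATP/IP6 (mix at 1.3 mM/130 uM); top library doses 57.5 and 19.1 uM final.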
# SNCA viab count: cell viability loss counter-screen | HEK-293-SNCA-luc viability, GF-AFC fluorescence, 24 h | Potency, µM (titrated, usually from 57.1 µM), without a hit: at the highest dose activity change, negative = cytotoxicity, usual class: cytotoxic | 0.12% of 150,000 active;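 also: potency is read from the fitted curve at half-maximal effect; 0% = DMSO-treated cells and -100% = medium-only wells without cells; nearly all actives have a fitted effect of over 30% in size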
#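 Cytotoxicity counterscreen: after 24 h compound treatment of genome-edited SNCA-luciferase HEK-293 cells, live-cell protease substrate GF-AFC read by fluorescence after 30 min; activity scaled between DMSO (0%) and medium-only (-100%), curves Hill-fitted.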
# SNCA expr inh: inhibitors of alpha-synuclein (SNCA) gene expression; HEK-293 SNCA-luciferase knock-in, luminescence, 24 h; Potency, µM (series often up to 57.2 µM), inactives show at the top dose activity change, negative = inhibition, actives largely listed as inhibitors; 0.17% of 140,000 active;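 also: potency is read from the fitted curve at half-maximal effect; plate controls were DMSO cells for no effect and cell-free wells for full effect; nearly all actives have a fitted effect of over 45% in size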
# KDM5B inh: KDM5B demethylase inhibition; KDM5B demethylase, FDH-coupled NADH fluorescence (FDH is formaldehyde dehydrogenase); 2.6% of 220,000 active; Q9UGL1; Potency, µM (doses to about 57.7 µM), usual class: inhibitors; also: potency is read from the fitted curve at half-maximal effect; 0% is about no effect; nearly all actives have a fitted effect of over 70% in size
#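 Measured: NADH fluorescence change, 30 min, RT. System: KDM5BΔAP 200 nM final, H3K4me3 peptide, α-KG, Fe(II), ascorbate, NAD⁺ plus FDH, pH 7.5 HEPES. Compounds: titrated, 10 min pre-incubation with enzyme.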
# The depositor's hits bear a star; i = inactive; ? = inconclusive; . = not tested or not shown; ! = not confirmed by another sample; [ ] = another dose, or the depositor's remark. Unless noted, calls follow the shape of the dose curve; as a rule, active = well fitted curve in the direction sought with a large enough effect; inconclusive = small, poorly fitted or top-dose-only effect, or another doubt; inactive = no such curve, though single readings can be large; an effect the other way counts as inactive or inconclusive.
SMILES,IP6K1 inh,SNCA viab count,SNCA expr inh,KDM5B inh
CC(=O)Nc1ccc(NC(=O)c2nc(S(=O)(=O)Cc3ccc(F)cc3)ncc2Cl)cc1,0.3,7.94µM*,?,?
Cc1ccc2c(C(=O)NCCc3cccs3)cc(NC(=O)C3CCC3)cc2n1,12.3,-4.0%,-17.9%,?
CC(C)S(=O)(=O)c1oc(-c2cccs2)nc1S(=O)(=O)c1ccc(F)cc1,-2.8,?,14.1µM*,i
Cc1ccc(-c2cc3c(=O)n(CCNC(=O)c4cccc(Cl)c4)ccn3n2)c(C)c1,0.0,-12.8%,51.9%,28.2µM*
CCCC(C)(N)C(=O)O (centres undefined),.,.,.,i
O=C(O)CC[C@@H]1CN(c2cnccn2)CC[C@@H]1N1CCOCC1,1.4,-4.3%,10.2%,?
NC1CCC(n2cc(C(=O)NC3CCCN(c4ncccn4)C3)nn2)CC1 (centres undefined),8.2,-9.3%,3.5%,25.1µM*
CCS(=O)(=O)c1ncc(Cl)c(C(=O)NCc2ccc(OC)cc2)n1,-1.9,?,22.4µM*,i
N#Cc1cccnc1N1CCN(c2nccc(CCC(F)(F)F)n2)CC1,8.5,-1.0%,-20.8%,?
COc1ccc(-c2coc3cc(OC(=O)C(C)(C)C)ccc3c2=O)cc1,.,.,.,i
O=C1NCCCCCCN(Cc2cccc(OC(F)(F)F)c2)[C@H]2CCC[C@@H]12,7.9,0.3%,-5.8%,5.62µM*
Cn1cnc2cc(-c3ccc(F)cc3)cc(C(=O)NCc3cccnc3)c21,-6.5,10.9%[87.6 µM],4.7%[87.6 µM],31.6µM*
c1ccc(-c2ccc(N3CC4(CCNCC4)C3)cc2)cc1,.,31.6µM*,?,.
O=c1c2nc(-c3ccccc3)ccc2ncn1-c1ccccc1,1.7,3.3%[87.6 µM],133.9%[87.6 µM],39.8µM*
CC(CCc1ccccc1)NC(=O)c1ccc(Cn2ccn3nc4c(c3c2=O)CCCC4)cc1 (centres undefined),23.0,-1.7%,-21.1%,35.5µM*
CN1CCCN(S(=O)(=O)c2cccc(Br)c2)c2ccccc21,-2.0,-27.9%,?,14.1µM*
Cc1ccc(NC(=O)N2CCC(CCNC(=O)c3ccc(F)cc3)CC2)cc1F,-2.8,13.0%,121.3%,i
COc1ccc(-c2cc(-c3cccnc3)c3cncn3c2)cn1,-15.2,-11.4%[87.6 µM],23.1%[87.6 µM],?
CNC(=O)C1CCN(C(=O)c2ccc(-c3ncc4cnc(-c5ccccc5)cn34)cc2)CC1,1.6,2.7%,12.1%,22.4µM*
O=C(NCCc1ccc(Cl)cc1)c1cc(Br)cn2ccnc12,-0.1,10.0%,8.3%,31.6µM*!
Cc1ccc(-c2cc(C(=O)NCc3c(C)cc(C)[nH]c3=O)c3c(c2)N(C(C)C)CCO3)cc1,2.8,-7.0%,?,25.1µM*
CCOc1cccc(CN2CCC3(CC2)Cc2ccccc2CNC3=O)c1,4.6,-3.9%,-9.4%,i
COc1ccc(-c2cc3c(=O)n(CCNC(=O)c4ccsc4)ccn3n2)cc1,-5.1,-11.2%,15.7%,22.4µM*
CC(c1ccccc1-n1cccn1)n1cc(-c2nccn2C)nn1 (centres undefined),2.5,-14.6%,5.2%,i
CN(Cc1cccnc1)c1ccc2ncc(Nc3cccc(N[S+](C)(=O)[O-])c3)n2n1,6.0,8.2%[87.6 µM],11.0%[87.6 µM],17.8µM*
SMILES,IP6K1 inh,SNCA viab count,SNCA expr inh,KDM5B inh
Cc1cc(C(=O)CSc2nnc(C)n2Cc2ccccc2)c(C)n1Cc1ccc(F)cc1,.,.,.,i
Cc1noc(CN2CCN(c3cccc(F)c3C#N)CC2)n1,.,.,.,i
CCCc1nn(-c2ccccc2C)c(OC(C)=O)c1-c1ccc(NC(C)=O)cc1,19.1,9.2%,-24.0%,i
COc1cccc(Nc2ccc3c(n2)C(C)(C(=O)NCCc2cnc[nH]2)CN(C)C3)c1 (centres undefined),19.3,-22.0%[87.6 µM],1.2%[87.6 µM],39.8µM*
COCC1CCN(C(=O)[C@@H]2CN(c3cnccn3)C[C@H]2COC)CC1,4.7,-14.7%,5.3%,25.1µM*
CCCc1noc(-c2cccn3c(CNC(=O)Cc4ccccc4Cl)nnc23)n1,22.4,-2.0%,?,?
NCCCN1C(=O)CC[C@H]2CN(C(=O)c3coc4ccccc34)CC[C@H]21,-8.3,3.2%,-12.1%,i
O=C(c1ccc(Cl)cc1)N1CCC(N2CCCC2)CC1,-17.7,15.0%,0.1%[87.6 µM],i
O=C(Cn1ccn2nc(-c3ccc(F)cc3)c(CO)c2c1=O)Nc1cccc(C(F)(F)F)c1,2.1,8.2%,6.5%,22.4µM*
c1cc(-c2nnc([C@H]3CCN(CC4CCCCC4)C3)o2)ccn1,1.2,-5.9%[87.6 µM],2.2%[87.6 µM],i
Cc1noc(-c2ccn3c(CNC(=O)c4cccc5[nH]ccc45)nnc3c2)n1,38.0,-8.0%,-2.3%,25.1µM*
COC[C@@H]1CN(c2cnccn2)C[C@H]1C(=O)NCCc1cccnc1,7.7,4.3%,?,25.1µM*
CCN1C(=O)CCc2cc(NS(=O)(=O)CC)ccc21,.,.,.,i
O=C1OCCCN1C1CCN([S+](=O)([O-])c2cccc(C(F)(F)F)c2)CC1,-1.6,-5.3%,4.5%,i
CC(C)Oc1ccc(CNC(=O)c2ccc(Cn3ccn4nc5c(c4c3=O)CCCC5)cc2)cc1,4.0,-7.2%,-23.2%,25.1µM*
Cn1cc(-c2cnc3[nH]cc(CC(=O)Nc4ccc(N5CCOCC5)cc4)c3c2)cn1,-17.7,6.5%[87.6 µM],0.7%[87.6 µM],?
Cn1nccc1C(=O)N1CCc2nn(Cc3ccccc3)c(=O)n2CC1,-9.2,-7.1%,-24.3%,i
O=C(NCc1cnccn1)c1ccc(-c2ncc3cnc(-c4cccc(F)c4)cn23)cc1,-7.8,-5.8%[87.6 µM],?,35.5µM*
CN(C)c1nccnc1OC1CCN(S(=O)(=O)Cc2ccccc2)C1 (centres undefined),-1.1,-3.8%,10.9%,?
COc1ncccc1-c1cnc2[nH]cc(CC(=O)Nc3nc(C)cs3)c2c1,-17.2,-27.8%[87.6 µM],13.3%[87.6 µM],i
CCOC(=O)C(N)C(O)c1ccccc1 (centres undefined),.,.,.,i
COc1ccc2cc(C(=O)NC3CCN(C(=O)N4CC5CC(C4)[C@H]4CCCC(=O)N4C5)CC3)[nH]c2c1 (some centres undefined),21.7,0.2%,15.2%,28.2µM*
COc1ccccc1CNC(=O)c1c(OC)cc(=O)n2c1CCCC2,6.9,-3.0%,?,i
Cc1oc(-c2ccccc2)nc1Cn1ccn2nc3c(c2c1=O)CCCC3,-6.2,1.5%,-4.2%,28.2µM*
COc1ccccc1C(=O)NCc1nnc2cc(-c3nc(C(C)C)no3)ccn12,2.9,0.7%,6.0%,22.4µM*
SMILES,IP6K1 inh,SNCA viab count,SNCA expr inh,KDM5B inh
Cc1ccc(CNC(=O)c2nc(S(=O)(=O)Cc3ccc(C)cc3)ncc2Cl)cc1,-0.2,0.6%,7.4%,i
CNc1ncncc1-c1nc(-c2ccccc2)no1,-5.7,-3.1%,51.3%,28.2µM*
COc1ccc(-c2ccnc3nc(CCC4CCCC4)nn23)cc1OC,-6.1,-19.5%,-27.8%,12.6µM*
Cc1noc(-c2ccn3c(CNC(=O)c4nccc5ccccc45)nnc3c2)n1,6.8,-3.1%,29.7%,31.6µM*
CS(=O)(=O)N1CCC(OC2CCN(C(=O)NCc3cccc(F)c3)CC2)CC1,-10.6,10.7%,-11.4%,i
CC(C)CCNC(=O)C1(CCO)CCN(c2ncccn2)C1 (centres undefined),-6.5,-4.9%,3.8%,25.1µM*
COc1ccc(N2C(=O)C3(CCCCC3)C2C(=O)NCCCN2CCCC2)cc1 (centres undefined),-9.6,-9.5%,-20.7%,i
CC1(C)C=CN2C(=O)C3=CCCN3C(=O)[C@@H]2C[C@@]12Nc1ccccc1C2=O,1.0,?,.,.
